{"source": "patent US20210230599", "about": "“STEM-LOOP COMPOSITIONS AND METHODS FOR INHIBITING INTERLEUKIN-8” (VITRISA THERAPEUTICS, INC., published 2021)", "data": [{"biological_target": "Interleukin-8 (IL8, CXCL8), C-terminal His-tagged (Homo sapiens, UniProt P10145 SEQ:1-72)", "experiment": "competition; competition TR-FRET; Aptamer 116 variant", "details": "tags: C-terminal His (Sino Biological); stem-loop; ssRNA; 2'-F G except 2'-OMe G at X (CGGU-GGGA-AACGU-GAGAU-GGXUU-GCCG); 2'-OMe A,C,U; 5' C6NH2; 3' idT", "source_text": "(§1) 2′OMe modifications may impart higher duplex stability, increased metabolic stability in serum and vitreous, and may have greater coupling efficiency during synthesis compared to 2′F-containing nucleotides. The use of these nucleotides may also avoid the potential loss of the 2′F group during production, which can happen during deprotection steps and exposure to heat. To probe the effect of 2′F-G to 2′OMe-G substitution on target binding, variants of Aptamer 116 and 212 were synthesized where 2′F-G was selectively substituted with 2′OMe-G (Table 49) and assayed for activity by competition TR-FRET using ALEXA FLUOR® 647-labeled parent Aptamer 212. 2′OMe-G replacements were well tolerated in all positions of stem S1 (Aptamers 242-248).", "values": [{"sequence": "CGGUGGGAAACGUGAGAUGGGUUGCCG [listing 1 of 4 here]", "binding signal": "> 10 fold worse than Aptamer 212"}]}, {"biological_target": "Interleukin-8 (IL8, CXCL8), C-terminal His-tagged (Homo sapiens, UniProt P10145 SEQ:1-72)", "experiment": "competition; competition TR-FRET; Aptamer 116 variant", "details": "tags: C-terminal His (Sino Biological); stem-loop; ssRNA; 2'-F G except 2'-OMe G at X (CGGU-GGGA-AACGU-GAGAU-GXGUU-GCCG); 2'-OMe A,C,U; 5' C6NH2; 3' idT", "source_text": "as §1", "values": [{"sequence": "CGGUGGGAAACGUGAGAUGGGUUGCCG [listing 2 of 4 here]", "binding signal": "> 10 fold worse than Aptamer 212"}]}, {"biological_target": "Interleukin-8 (IL8, CXCL8), C-terminal His-tagged (Homo sapiens, UniProt P10145 SEQ:1-72)", "experiment": "competition; competition TR-FRET; Aptamer 116 variant", "details": "tags: C-terminal His (Sino Biological); stem-loop; ssRNA; 2'-F G except 2'-OMe G at X (CGGU-GGGA-AACGU-GAGAU-XGGUU-GCCG); 2'-OMe A,C,U; 5' C6NH2; 3' idT", "source_text": "as §1", "values": [{"sequence": "CGGUGGGAAACGUGAGAUGGGUUGCCG [listing 3 of 4 here]", "binding signal": "> 10 fold worse than Aptamer 212"}]}, {"biological_target": "Interleukin-8 (IL8, CXCL8), C-terminal His-tagged (Homo sapiens, UniProt P10145 SEQ:1-72)", "experiment": "competition; competition TR-FRET; Aptamer 116 variant", "details": "tags: C-terminal His (Sino Biological); stem-loop; ssRNA; 2'-F G except 2'-OMe G at X (CGGU-GGGA-AACXU-GAGAU-GGGUU-GCCG); 2'-OMe A,C,U; 5' C6NH2; 3' idT", "source_text": "as §1", "values": [{"sequence": "CGGUGGGAAACGUGAGAUGGGUUGCCG [listing 4 of 4 here]", "binding signal": "> 10 fold worse than Aptamer 212"}]}]}
